The target in test [1] is T1, Muscle, skeletal receptor tyrosine-protein kinase (Homo sapiens) (UniProt O15146).
T1 sequence (whole entry): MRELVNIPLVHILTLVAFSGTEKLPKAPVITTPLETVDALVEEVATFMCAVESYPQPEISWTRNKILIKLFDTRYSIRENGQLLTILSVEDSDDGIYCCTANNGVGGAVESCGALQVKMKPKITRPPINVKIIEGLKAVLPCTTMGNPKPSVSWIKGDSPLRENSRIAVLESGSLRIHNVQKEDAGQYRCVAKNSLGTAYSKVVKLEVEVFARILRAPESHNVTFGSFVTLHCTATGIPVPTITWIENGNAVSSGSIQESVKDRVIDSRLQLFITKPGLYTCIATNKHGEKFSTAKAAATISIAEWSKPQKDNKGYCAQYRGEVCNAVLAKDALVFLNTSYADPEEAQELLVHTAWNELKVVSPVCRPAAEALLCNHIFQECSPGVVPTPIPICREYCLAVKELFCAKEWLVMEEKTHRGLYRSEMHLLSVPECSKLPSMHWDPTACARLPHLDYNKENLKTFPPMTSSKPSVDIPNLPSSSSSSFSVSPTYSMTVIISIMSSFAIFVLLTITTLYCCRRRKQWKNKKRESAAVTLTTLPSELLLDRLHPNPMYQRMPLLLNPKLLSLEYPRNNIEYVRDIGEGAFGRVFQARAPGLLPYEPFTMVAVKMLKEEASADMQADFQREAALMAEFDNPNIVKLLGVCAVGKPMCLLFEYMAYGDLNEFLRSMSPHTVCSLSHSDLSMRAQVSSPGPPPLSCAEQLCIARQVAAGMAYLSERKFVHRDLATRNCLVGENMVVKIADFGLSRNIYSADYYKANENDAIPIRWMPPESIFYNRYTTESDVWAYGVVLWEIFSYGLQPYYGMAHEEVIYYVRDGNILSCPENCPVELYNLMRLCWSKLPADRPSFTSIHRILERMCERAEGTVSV
As to conditions: at 1 µM.

In test [2] the target is T1, Muscle, skeletal receptor tyrosine-protein kinase (Homo sapiens). As to conditions: at 10 µM.
The target of test [3] is T2, Serine/threonine-protein kinase Nek11 (Homo sapiens) (UniProt Q8NG66).
T2 sequence (whole entry): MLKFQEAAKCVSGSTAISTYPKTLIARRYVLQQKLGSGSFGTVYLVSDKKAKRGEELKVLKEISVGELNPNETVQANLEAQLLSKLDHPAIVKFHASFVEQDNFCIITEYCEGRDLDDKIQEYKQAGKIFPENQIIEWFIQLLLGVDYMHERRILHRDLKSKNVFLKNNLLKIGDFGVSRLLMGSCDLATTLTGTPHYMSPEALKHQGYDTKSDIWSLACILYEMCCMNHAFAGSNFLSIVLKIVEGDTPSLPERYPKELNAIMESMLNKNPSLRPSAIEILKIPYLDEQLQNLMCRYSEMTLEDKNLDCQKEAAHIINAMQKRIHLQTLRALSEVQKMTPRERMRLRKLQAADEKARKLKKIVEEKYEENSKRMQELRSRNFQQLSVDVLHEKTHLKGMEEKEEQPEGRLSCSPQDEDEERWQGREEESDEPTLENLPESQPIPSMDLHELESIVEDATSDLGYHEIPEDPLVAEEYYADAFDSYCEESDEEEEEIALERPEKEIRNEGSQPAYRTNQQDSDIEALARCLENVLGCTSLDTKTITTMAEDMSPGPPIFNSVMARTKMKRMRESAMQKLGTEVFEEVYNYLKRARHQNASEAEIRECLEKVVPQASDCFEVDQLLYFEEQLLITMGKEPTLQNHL
The note with it: at 1 µM.

Test [4] addresses T2, Serine/threonine-protein kinase Nek11 (Homo sapiens). As to conditions: at 10 µM.
Test [5] deals with T3, Serine/threonine-protein kinase Nek2 (Homo sapiens) (UniProt P51955).
T3 sequence (whole entry): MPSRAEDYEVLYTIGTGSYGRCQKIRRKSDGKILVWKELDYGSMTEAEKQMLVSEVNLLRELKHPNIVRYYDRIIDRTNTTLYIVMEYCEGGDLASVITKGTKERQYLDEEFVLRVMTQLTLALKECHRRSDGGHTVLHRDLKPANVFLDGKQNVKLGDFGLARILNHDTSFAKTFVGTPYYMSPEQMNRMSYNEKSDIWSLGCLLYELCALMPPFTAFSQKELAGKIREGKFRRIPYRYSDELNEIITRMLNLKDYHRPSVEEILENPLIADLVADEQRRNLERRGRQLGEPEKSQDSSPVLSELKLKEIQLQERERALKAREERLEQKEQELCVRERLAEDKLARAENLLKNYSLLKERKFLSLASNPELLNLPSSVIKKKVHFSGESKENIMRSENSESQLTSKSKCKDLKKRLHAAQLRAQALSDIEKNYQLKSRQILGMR
The note with it: at 1 µM.

Test [6] concerns the target T3, Serine/threonine-protein kinase Nek2 (Homo sapiens). As to conditions: at 10 µM.
In test [7] the target is T4, Serine/threonine-protein kinase Nek3 (Homo sapiens) (UniProt P51956).
T4 sequence (whole entry): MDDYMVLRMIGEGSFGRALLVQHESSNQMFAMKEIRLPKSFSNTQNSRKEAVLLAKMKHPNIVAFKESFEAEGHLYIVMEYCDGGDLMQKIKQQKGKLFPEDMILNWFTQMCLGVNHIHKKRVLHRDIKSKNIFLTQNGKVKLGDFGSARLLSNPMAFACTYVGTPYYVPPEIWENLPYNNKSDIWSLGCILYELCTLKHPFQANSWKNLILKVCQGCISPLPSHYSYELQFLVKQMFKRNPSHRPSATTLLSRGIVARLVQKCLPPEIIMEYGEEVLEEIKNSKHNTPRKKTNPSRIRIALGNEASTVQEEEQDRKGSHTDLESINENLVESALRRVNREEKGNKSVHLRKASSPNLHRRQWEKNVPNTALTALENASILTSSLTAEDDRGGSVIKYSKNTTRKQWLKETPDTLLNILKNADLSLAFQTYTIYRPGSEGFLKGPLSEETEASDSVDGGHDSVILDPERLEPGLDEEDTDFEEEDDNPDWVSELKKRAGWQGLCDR
The note with it: at 1 µM.

Test [8] has as its target T4, Serine/threonine-protein kinase Nek3 (Homo sapiens). As to conditions: at 10 µM.
Test [9] addresses Serine/threonine-protein kinase tousled-like 2 (Homo sapiens) (UniProt Q86UE8). The note with it: at 1 µM.
The target is the same in test [10]. As to conditions: at 10 µM.
The target of test [11] is T5, Testis-specific serine/threonine-protein kinase 1 (Homo sapiens) (UniProt Q9BXA7).
T5 sequence (whole entry): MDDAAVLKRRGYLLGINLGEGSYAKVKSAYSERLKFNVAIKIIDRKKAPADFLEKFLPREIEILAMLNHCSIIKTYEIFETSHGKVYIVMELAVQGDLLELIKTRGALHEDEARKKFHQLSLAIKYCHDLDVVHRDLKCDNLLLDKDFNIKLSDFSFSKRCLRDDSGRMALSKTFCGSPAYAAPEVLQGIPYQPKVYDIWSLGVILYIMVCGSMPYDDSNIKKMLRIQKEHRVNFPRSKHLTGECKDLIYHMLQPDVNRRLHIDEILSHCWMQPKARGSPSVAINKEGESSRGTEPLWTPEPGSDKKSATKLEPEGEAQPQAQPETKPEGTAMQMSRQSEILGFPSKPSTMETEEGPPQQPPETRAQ
As to conditions: at 1 µM.

The target of test [12] is T5, Testis-specific serine/threonine-protein kinase 1 (Homo sapiens). The note with it: at 10 µM.
Test [13] deals with T6, Testis-specific serine/threonine-protein kinase 2 (Homo sapiens) (UniProt Q96PF2).
T6 sequence (whole entry): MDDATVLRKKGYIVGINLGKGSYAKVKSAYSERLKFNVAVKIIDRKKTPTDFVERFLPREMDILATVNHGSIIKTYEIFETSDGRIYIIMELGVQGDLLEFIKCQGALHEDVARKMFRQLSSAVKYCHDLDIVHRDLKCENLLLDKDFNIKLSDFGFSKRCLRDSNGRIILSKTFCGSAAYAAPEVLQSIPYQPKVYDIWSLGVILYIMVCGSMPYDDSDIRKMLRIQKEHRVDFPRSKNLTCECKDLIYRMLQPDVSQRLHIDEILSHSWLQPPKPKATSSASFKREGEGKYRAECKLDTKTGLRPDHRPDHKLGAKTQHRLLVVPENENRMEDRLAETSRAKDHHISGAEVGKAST
The note with it: at 10 µM.

In test [14] the target is T7, Tyrosine-protein kinase Tec (Homo sapiens) (UniProt P42680).
T7 sequence (whole entry): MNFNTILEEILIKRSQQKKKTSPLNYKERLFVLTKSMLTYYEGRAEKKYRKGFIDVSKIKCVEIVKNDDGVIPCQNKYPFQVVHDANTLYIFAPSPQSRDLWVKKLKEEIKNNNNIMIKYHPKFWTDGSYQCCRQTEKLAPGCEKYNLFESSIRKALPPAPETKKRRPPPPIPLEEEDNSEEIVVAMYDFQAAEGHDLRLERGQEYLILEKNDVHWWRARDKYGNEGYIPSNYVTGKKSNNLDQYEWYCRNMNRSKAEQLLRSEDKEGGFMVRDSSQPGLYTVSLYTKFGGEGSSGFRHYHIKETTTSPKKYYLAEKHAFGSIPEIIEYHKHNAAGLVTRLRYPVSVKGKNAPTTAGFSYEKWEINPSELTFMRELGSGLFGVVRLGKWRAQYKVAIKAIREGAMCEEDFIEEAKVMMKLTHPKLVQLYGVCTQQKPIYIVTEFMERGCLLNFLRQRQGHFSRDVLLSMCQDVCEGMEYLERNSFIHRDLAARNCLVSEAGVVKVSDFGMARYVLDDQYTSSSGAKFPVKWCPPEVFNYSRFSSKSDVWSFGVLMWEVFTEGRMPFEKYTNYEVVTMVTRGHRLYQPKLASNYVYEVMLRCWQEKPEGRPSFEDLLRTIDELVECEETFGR
As to conditions: at 1 µM.

The target of test [15] is T7, Tyrosine-protein kinase Tec (Homo sapiens). The note with it: at 10 µM.
For test [16], the target named is Angiopoietin-1 receptor (Homo sapiens) (UniProt Q02763). As to conditions: at 1 µM.
Test [17] shares this target. As to conditions: at 10 µM.
For test [18], the target named is High affinity nerve growth factor receptor (Homo sapiens) (UniProt P04629). As to conditions: at 1 µM.
The target is the same in test [19]. The note with it: at 10 µM.
Test [20] deals with BDNF/NT-3 growth factors receptor (Homo sapiens) (UniProt Q16620). As to conditions: at 1 µM.
BDNF/NT-3 growth factors receptor (Homo sapiens), sequence (Q16620 32-822 limits assumed): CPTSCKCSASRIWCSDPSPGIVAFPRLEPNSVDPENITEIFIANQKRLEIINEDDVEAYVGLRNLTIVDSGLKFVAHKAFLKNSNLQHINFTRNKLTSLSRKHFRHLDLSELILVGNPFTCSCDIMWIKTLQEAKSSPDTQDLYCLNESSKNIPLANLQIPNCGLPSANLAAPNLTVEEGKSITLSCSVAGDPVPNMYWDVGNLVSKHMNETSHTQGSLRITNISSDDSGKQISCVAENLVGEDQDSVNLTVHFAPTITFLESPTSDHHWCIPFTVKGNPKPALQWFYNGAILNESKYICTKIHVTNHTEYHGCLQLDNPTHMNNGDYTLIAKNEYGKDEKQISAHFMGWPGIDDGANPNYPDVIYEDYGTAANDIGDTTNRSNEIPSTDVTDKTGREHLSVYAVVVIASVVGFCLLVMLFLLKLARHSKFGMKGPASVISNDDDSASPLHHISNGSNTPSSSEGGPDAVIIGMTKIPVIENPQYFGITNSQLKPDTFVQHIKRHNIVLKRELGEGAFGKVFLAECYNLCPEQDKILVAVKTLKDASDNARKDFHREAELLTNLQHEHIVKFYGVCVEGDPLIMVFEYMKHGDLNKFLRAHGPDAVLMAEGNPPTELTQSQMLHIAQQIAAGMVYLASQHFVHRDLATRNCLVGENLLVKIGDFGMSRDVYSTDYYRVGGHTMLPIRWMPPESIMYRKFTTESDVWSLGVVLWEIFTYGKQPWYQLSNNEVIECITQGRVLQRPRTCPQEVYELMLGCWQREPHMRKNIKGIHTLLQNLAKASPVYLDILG

High affinity nerve growth factor receptor (Homo sapiens), sequence (P04629 33-796 limits assumed): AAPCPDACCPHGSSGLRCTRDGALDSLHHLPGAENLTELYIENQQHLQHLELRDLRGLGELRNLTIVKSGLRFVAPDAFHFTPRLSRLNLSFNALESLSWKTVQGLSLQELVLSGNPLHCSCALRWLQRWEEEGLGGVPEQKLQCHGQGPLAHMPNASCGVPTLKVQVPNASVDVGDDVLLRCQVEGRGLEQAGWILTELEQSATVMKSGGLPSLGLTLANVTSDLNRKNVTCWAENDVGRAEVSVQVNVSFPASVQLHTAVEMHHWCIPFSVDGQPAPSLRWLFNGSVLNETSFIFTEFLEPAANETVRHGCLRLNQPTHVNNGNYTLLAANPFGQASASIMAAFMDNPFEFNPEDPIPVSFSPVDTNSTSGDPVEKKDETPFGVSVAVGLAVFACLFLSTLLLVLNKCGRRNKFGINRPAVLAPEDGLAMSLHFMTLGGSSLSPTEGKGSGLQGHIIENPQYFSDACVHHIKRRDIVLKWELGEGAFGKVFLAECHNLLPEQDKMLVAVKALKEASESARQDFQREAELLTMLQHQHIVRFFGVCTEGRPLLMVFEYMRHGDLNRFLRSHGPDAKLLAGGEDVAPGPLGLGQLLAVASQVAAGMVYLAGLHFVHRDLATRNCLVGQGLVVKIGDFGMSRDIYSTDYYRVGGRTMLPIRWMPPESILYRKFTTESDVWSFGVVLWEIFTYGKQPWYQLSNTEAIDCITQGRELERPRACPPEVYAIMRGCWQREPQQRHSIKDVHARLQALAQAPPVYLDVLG
Serine/threonine-protein kinase tousled-like 2 (Homo sapiens), sequence (Q86UE8 whole entry, looked up): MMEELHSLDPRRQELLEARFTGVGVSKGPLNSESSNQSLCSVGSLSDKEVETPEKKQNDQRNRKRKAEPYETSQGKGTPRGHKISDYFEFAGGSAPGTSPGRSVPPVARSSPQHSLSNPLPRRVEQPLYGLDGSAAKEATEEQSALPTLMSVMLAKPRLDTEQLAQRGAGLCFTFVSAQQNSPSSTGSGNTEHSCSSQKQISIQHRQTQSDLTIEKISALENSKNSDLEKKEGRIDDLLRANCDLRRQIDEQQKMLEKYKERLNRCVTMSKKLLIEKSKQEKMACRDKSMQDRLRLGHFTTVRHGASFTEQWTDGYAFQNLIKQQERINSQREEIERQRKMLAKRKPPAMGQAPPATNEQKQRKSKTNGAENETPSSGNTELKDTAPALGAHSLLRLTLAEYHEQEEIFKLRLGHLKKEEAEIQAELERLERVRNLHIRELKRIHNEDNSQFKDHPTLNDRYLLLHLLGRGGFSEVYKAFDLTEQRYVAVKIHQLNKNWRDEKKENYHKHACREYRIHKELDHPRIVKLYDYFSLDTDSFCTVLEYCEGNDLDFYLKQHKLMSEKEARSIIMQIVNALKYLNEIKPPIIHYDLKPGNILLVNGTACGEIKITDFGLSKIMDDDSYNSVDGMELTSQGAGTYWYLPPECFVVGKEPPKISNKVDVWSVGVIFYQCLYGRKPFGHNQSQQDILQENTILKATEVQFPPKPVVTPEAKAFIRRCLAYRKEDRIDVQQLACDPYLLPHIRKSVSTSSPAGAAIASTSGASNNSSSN
Angiopoietin-1 receptor (Homo sapiens), sequence (Q02763 whole entry): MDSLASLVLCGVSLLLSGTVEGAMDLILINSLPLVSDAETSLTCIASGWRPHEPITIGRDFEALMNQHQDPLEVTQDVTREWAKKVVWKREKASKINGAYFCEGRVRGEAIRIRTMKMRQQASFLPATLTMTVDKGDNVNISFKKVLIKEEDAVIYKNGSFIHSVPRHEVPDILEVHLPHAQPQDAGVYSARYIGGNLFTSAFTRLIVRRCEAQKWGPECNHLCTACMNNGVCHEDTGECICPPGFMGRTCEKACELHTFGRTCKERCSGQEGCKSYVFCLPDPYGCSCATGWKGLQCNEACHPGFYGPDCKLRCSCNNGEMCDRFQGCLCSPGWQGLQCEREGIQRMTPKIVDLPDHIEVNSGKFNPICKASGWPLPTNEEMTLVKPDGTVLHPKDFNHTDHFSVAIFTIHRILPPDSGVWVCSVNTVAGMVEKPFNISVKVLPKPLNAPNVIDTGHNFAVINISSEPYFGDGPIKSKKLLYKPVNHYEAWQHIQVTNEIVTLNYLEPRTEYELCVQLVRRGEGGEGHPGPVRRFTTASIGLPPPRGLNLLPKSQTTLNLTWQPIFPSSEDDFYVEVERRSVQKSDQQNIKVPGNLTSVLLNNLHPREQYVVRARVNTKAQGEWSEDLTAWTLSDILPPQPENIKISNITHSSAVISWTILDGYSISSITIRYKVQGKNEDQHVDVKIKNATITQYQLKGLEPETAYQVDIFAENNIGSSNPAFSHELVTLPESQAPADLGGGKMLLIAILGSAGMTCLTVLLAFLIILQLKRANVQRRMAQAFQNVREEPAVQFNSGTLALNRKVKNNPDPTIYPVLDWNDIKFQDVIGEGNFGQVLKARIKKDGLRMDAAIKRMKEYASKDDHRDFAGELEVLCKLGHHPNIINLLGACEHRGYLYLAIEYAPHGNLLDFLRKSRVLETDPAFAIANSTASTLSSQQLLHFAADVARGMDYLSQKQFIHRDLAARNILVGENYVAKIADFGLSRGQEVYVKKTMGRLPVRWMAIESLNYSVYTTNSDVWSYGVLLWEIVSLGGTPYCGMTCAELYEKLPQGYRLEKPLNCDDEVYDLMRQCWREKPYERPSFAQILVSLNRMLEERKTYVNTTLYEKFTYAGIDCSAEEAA

For the compound `Oc1n[nH]c2nnc(-c3c(-c4ccccc4)nn4ccccc34)cc12`, the residual activity in [1] was found to be 87%; in test [2], 84%; in test [3], 56%; in [4], 74%; in test [5] it was 95%; in [6], 93%. Besides, the residual activity in test [7] turned out to be 77%; in test [8], 103%; in test [9], 83%; in test [10] it was 82%; in [11], 82%; in [12], 93%. Further, the residual activity amounted to 83% in [13]; 85% in test [14]; 66% in [15]; 97% in [16]; 93% in test [17]; 83% in test [18]. For the same compound, the results for the residual activity in test [19] and in test [20] were 70% and 98%, respectively.

`CC#CC(=O)Nc1cc2c(Nc3ccc(F)c(Cl)c3)ncnc2cn1`: the residual activity in test [1] is 100%; in test [2] it was 84%; in test [3] it was 70%; in test [4] it was 99%; in [5], 73%; in [6] it was 95%. Also, the residual activity in test [7] is 107%; in test [8], 84%; in test [9], 102%; in test [10], 87%; in test [11], 98%; in test [12], 81%. For the same compound, the residual activity in test [13] is 82%; in [14] it was 62%; in test [15] it was 70%; in [16], 52%; in [17], 57%; in test [18], 91%. Also, the residual activity in [19] was found to be 111%; in test [20], 110%.

Consider `COc1cc2ncnc(N3CCN(C(=O)Nc4ccc(Oc5ccccc5)cc4)CC3)c2cc1OC`, for which the residual activity is 71% in [1]; 49% in test [2]; 110% in test [3]; 115% in test [4]; 81% in [5]; 82% in [6]. The residual activity stood at 110% in test [7]; 87% in test [8]; 88% in [9]; 88% in test [10]; 88% in [11]; 76% in test [12]. Also, the residual activity in test [13] was found to be 117%; in [14], 83%; in [15] it was 98%; in test [16], 69%; in test [17] it was 69%; in [18], 71%. Further, the residual activity turned out to be 30% in [19] and 39% in test [20].

In the case of `C[C@@H](N)[C@H]1CC[C@H](C(=O)Nc2ccncc2)CC1`, the residual activity in test [1] came to 103%; in test [2], 101%; in test [3], 99%; in test [4], 96%; in [5], 120%; in test [6], 102%. Besides, the residual activity in test [7] is 120%; in test [8] it was 120%; in [9], 93%; in test [10], 94%; in [11], 97%; in [12] it was 90%. The residual activity in test [13] was determined as 99%; in test [14], 83%; in test [15], 98%; in [16], 84%; in test [17], 78%; in test [18], 112%. Further, the residual activity amounted to 105% in test [19] and 106% in test [20].

One may read the residual activity as the signal under treatment as a percentage of the control signal.

These data come from ChEMBL document CHEMBL2218924, “A broad activity screen in support of a chemogenomic map for kinase signalling research and drug discovery” (Biochem J, 2013).
